Laboratory results taken from the supplement of paper PMC4466140.

B1: unnamed (peptide)
chain: NMLKKKPLKKPLKRF

These binders were tested against AgAbp1 (assay: SPOT peptide array binding signal intensity (averaged, normalized) (arbitrary units (background-subtracted, floor 0; scale differs between SH3 domains)); higher = stronger binding of the SH3 domain to the peptide).
Procedure, shortened: (§1)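 Cellulose membranes carried synthetic 15-mer peptides with cysteines swapped for serines. These were incubated overnight at 4°C with 10 μg/ml of GST-fused SH3 domains from four yeast species in TBS-based blocking buffer. Binding signal, detected with anti-GST antibody and quantified in Genespotter, is the normalized, background-subtracted spot intensity averaged over replicates, in arbitrary units specific to each domain.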

Binder	SPOT peptide array binding signal intensity
B1	2990

The binders below were run against AgBbc1 in the same assay as above.
Procedure, shortened: as §1

Binder	SPOT peptide array binding signal intensity
B1	12.5

Each binder was assayed against AgBem1-D1 in the same assay as above.
Procedure, shortened: as §1

Binder	SPOT peptide array binding signal intensity
B1	382

The binders below were run against AgBzz1-D1 in the same assay as above.
Procedure, shortened: as §1

Binder	SPOT peptide array binding signal intensity
B1	48

These binders were tested against AgBzz1-D2 in the same assay as above.
Procedure, shortened: as §1

Binder	SPOT peptide array binding signal intensity
B1	48

These binders were tested against AgCyk3 in the same assay as above.
Procedure, shortened: as §1

Binder	SPOT peptide array binding signal intensity
B1	1

What follows are binders tested against AgFus1 in the same assay as above.
Procedure, shortened: as §1

Binder	SPOT peptide array binding signal intensity
B1	450

The binders below were run against AgHof1 in the same assay as above.
Procedure, shortened: as §1

Binder	SPOT peptide array binding signal intensity
B1	75

These binders were tested against AgHse1 in the same assay as above.
Procedure, shortened: as §1

Binder	SPOT peptide array binding signal intensity
B1	924

Each binder was assayed against AgLsb1 in the same assay as above.
Procedure, shortened: as §1

Binder	SPOT peptide array binding signal intensity
B1	1

What follows are binders tested against AgLsb4 in the same assay as above.
Procedure, shortened: as §1

Binder	SPOT peptide array binding signal intensity
B1	84

What follows are binders tested against AgMyo5 in the same assay as above.
Procedure, shortened: as §1

Binder	SPOT peptide array binding signal intensity
B1	≤ 0

Each binder was assayed against AgNbp2 in the same assay as above.
Procedure, shortened: as §1

Binder	SPOT peptide array binding signal intensity
B1	275

What follows are binders tested against AgRvs167 in the same assay as above.
Procedure, shortened: as §1

Binder	SPOT peptide array binding signal intensity
B1	6.17

These binders were tested against AgSho1 in the same assay as above.
Procedure, shortened: as §1

Binder	SPOT peptide array binding signal intensity
B1	363

What follows are binders tested against AgSla1-D1-D2 in the same assay as above.
Procedure, shortened: as §1

Binder	SPOT peptide array binding signal intensity
B1	415

Each binder was assayed against AgSla1-D3 in the same assay as above.
Procedure, shortened: as §1

Binder	SPOT peptide array binding signal intensity
B1	10

The binders below were run against CaAbp1-D1 in the same assay as above.
Procedure, shortened: as §1

Binder	SPOT peptide array binding signal intensity
B1	2870

The binders below were run against CaAbp1-D2 in the same assay as above.
Procedure, shortened: as §1

Binder	SPOT peptide array binding signal intensity
B1	4760

Each binder was assayed against CaBbc1 in the same assay as above.
Procedure, shortened: as §1

Binder	SPOT peptide array binding signal intensity
B1	98.5

The binders below were run against CaBem1-D1 in the same assay as above.
Procedure, shortened: as §1

Binder	SPOT peptide array binding signal intensity
B1	268

The binders below were run against CaBzz1-D1 in the same assay as above.
Procedure, shortened: as §1

Binder	SPOT peptide array binding signal intensity
B1	208

Each binder was assayed against CaBzz1-D2 in the same assay as above.
Procedure, shortened: as §1

Binder	SPOT peptide array binding signal intensity
B1	225

These binders were tested against CaCyk3 in the same assay as above.
Procedure, shortened: as §1

Binder	SPOT peptide array binding signal intensity
B1	18

Each binder was assayed against CaFus1 in the same assay as above.
Procedure, shortened: as §1

Binder	SPOT peptide array binding signal intensity
B1	2320

What follows are binders tested against CaHof1 in the same assay as above.
Procedure, shortened: as §1

Binder	SPOT peptide array binding signal intensity
B1	≤ 0

The binders below were run against CaHse1 in the same assay as above.
Procedure, shortened: as §1

Binder	SPOT peptide array binding signal intensity
B1	226

What follows are binders tested against CaLsb1 in the same assay as above.
Procedure, shortened: as §1

Binder	SPOT peptide array binding signal intensity
B1	4.5

The binders below were run against CaLsb4 in the same assay as above.
Procedure, shortened: as §1

Binder	SPOT peptide array binding signal intensity
B1	506

What follows are binders tested against CaMyo5 in the same assay as above.
Procedure, shortened: as §1

Binder	SPOT peptide array binding signal intensity
B1	27.5

These binders were tested against CaNbp2 in the same assay as above.
Procedure, shortened: as §1

Binder	SPOT peptide array binding signal intensity
B1	438

These binders were tested against CaRvs167 in the same assay as above.
Procedure, shortened: as §1

Binder	SPOT peptide array binding signal intensity
B1	47.7

The binders below were run against CaRvs167-3 in the same assay as above.
Procedure, shortened: as §1

Binder	SPOT peptide array binding signal intensity
B1	44

Each binder was assayed against CaSho1 in the same assay as above.
Procedure, shortened: as §1

Binder	SPOT peptide array binding signal intensity
B1	612

These binders were tested against CaSla1-D1-D2 in the same assay as above.
Procedure, shortened: as §1

Binder	SPOT peptide array binding signal intensity
B1	586

Each binder was assayed against CaSla1-D3 in the same assay as above.
Procedure, shortened: as §1

Binder	SPOT peptide array binding signal intensity
B1	370

Each binder was assayed against ScAbp1 in the same assay as above.
Procedure, shortened: as §1

Binder	SPOT peptide array binding signal intensity
B1	1040

Each binder was assayed against ScBbc1 in the same assay as above.
Procedure, shortened: as §1

Binder	SPOT peptide array binding signal intensity
B1	1.5

These binders were tested against ScBem1-D1 in the same assay as above.
Procedure, shortened: as §1

Binder	SPOT peptide array binding signal intensity
B1	31

What follows are binders tested against ScBzz1-D1 in the same assay as above.
Procedure, shortened: as §1

Binder	SPOT peptide array binding signal intensity
B1	10

What follows are binders tested against ScBzz1-D2 in the same assay as above.
Procedure, shortened: as §1

Binder	SPOT peptide array binding signal intensity
B1	22

These binders were tested against ScCyk3 in the same assay as above.
Procedure, shortened: as §1

Binder	SPOT peptide array binding signal intensity
B1	28

These binders were tested against ScFus1 in the same assay as above.
Procedure, shortened: as §1

Binder	SPOT peptide array binding signal intensity
B1	648

Each binder was assayed against ScHof1 in the same assay as above.
Procedure, shortened: as §1

Binder	SPOT peptide array binding signal intensity
B1	0.25

What follows are binders tested against ScHse1 in the same assay as above.
Procedure, shortened: as §1

Binder	SPOT peptide array binding signal intensity
B1	1740

What follows are binders tested against ScLsb1 in the same assay as above.
Procedure, shortened: as §1

Binder	SPOT peptide array binding signal intensity
B1	1

What follows are binders tested against ScLsb2 in the same assay as above.
Procedure, shortened: as §1

Binder	SPOT peptide array binding signal intensity
B1	1

Each binder was assayed against ScLsb3 in the same assay as above.
Procedure, shortened: as §1

Binder	SPOT peptide array binding signal intensity
B1	340

The binders below were run against ScLsb4 in the same assay as above.
Procedure, shortened: as §1

Binder	SPOT peptide array binding signal intensity
B1	94

These binders were tested against ScMyo3 in the same assay as above.
Procedure, shortened: as §1

Binder	SPOT peptide array binding signal intensity
B1	2

Each binder was assayed against ScMyo5 in the same assay as above.
Procedure, shortened: as §1

Binder	SPOT peptide array binding signal intensity
B1	≤ 0

These binders were tested against ScNbp2 in the same assay as above.
Procedure, shortened: as §1

Binder	SPOT peptide array binding signal intensity
B1	552

These binders were tested against ScPex13 in the same assay as above.
Procedure, shortened: as §1

Binder	SPOT peptide array binding signal intensity
B1	194

Each binder was assayed against ScRvs167 in the same assay as above.
Procedure, shortened: as §1

Binder	SPOT peptide array binding signal intensity
B1	7

These binders were tested against ScSho1 in the same assay as above.
Procedure, shortened: as §1

Binder	SPOT peptide array binding signal intensity
B1	1720

What follows are binders tested against ScSla1-D1-D2 in the same assay as above.
Procedure, shortened: as §1

Binder	SPOT peptide array binding signal intensity
B1	616

The binders below were run against ScSla1-D3 in the same assay as above.
Procedure, shortened: as §1

Binder	SPOT peptide array binding signal intensity
B1	261

Each binder was assayed against SpAbp1-D1 in the same assay as above.
Procedure, shortened: as §1

Binder	SPOT peptide array binding signal intensity
B1	1740

These binders were tested against SpBbc1 in the same assay as above.
Procedure, shortened: as §1

Binder	SPOT peptide array binding signal intensity
B1	4.25

What follows are binders tested against SpBzz1-D1 in the same assay as above.
Procedure, shortened: as §1

Binder	SPOT peptide array binding signal intensity
B1	279

What follows are binders tested against SpBzz1-D2 in the same assay as above.
Procedure, shortened: as §1

Binder	SPOT peptide array binding signal intensity
B1	48.2

The binders below were run against SpCyk3 in the same assay as above.
Procedure, shortened: as §1

Binder	SPOT peptide array binding signal intensity
B1	7.5

The binders below were run against SpHof1 in the same assay as above.
Procedure, shortened: as §1

Binder	SPOT peptide array binding signal intensity
B1	134

These binders were tested against SpHof1-2 in the same assay as above.
Procedure, shortened: as §1

Binder	SPOT peptide array binding signal intensity
B1	26

The binders below were run against SpHof1-3 in the same assay as above.
Procedure, shortened: as §1

Binder	SPOT peptide array binding signal intensity
B1	804

These binders were tested against SpHse1 in the same assay as above.
Procedure, shortened: as §1

Binder	SPOT peptide array binding signal intensity
B1	772

These binders were tested against SpLsb1 in the same assay as above.
Procedure, shortened: as §1

Binder	SPOT peptide array binding signal intensity
B1	31.8

Each binder was assayed against SpLsb4 in the same assay as above.
Procedure, shortened: as §1

Binder	SPOT peptide array binding signal intensity
B1	388

The binders below were run against SpMyo1 in the same assay as above.
Procedure, shortened: as §1

Binder	SPOT peptide array binding signal intensity
B1	21.8

These binders were tested against SpNbp2 in the same assay as above.
Procedure, shortened: as §1

Binder	SPOT peptide array binding signal intensity
B1	536

The binders below were run against SpPex13 in the same assay as above.
Procedure, shortened: as §1

Binder	SPOT peptide array binding signal intensity
B1	73.5

These binders were tested against SpRvs167 in the same assay as above.
Procedure, shortened: as §1

Binder	SPOT peptide array binding signal intensity
B1	15.8

What follows are binders tested against SpSla1-D1-D2 in the same assay as above.
Procedure, shortened: as §1

Binder	SPOT peptide array binding signal intensity
B1	9

What follows are binders tested against SpSla1-D3 in the same assay as above.
Procedure, shortened: as §1

Binder	SPOT peptide array binding signal intensity
B1	106
